These sequences were tested on RARb homodimer (NR concentration 270 nM) (assay: PBM binding z-score (relative to random genomic background probes); higher = stronger binding; sequences stand for … in GC…GCGATTGACAGCGTAGAATGAAGG).
Method in brief: (§1)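 Ligand-free nuclear receptor dimers were bound for 1 h to custom Agilent 4×180K protein-binding microarrays. Detection used antibodies against each partner (one per run). Binding z-scores rest on regression-normalized fluorescence, with random background probes as the reference.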
With ATACCAAGGTGATAGTGAGGTCGTTGATACTAAC the PBM binding z-score was 1.84. Work on ATCTCTAGGTACGACTCAGTTCAGTGAAGAACGC yielded a PBM binding z-score of 0.848. TCAGACAGGTGAAGGTAATTCAGGTACGCAGTCG was tested, and the PBM binding z-score was 0.916. ATATGTAGGTTACATCCGGGTCATACAGGCTATG gave a PBM binding z-score of 2.77. In the case of GCTAGTTGGTCAGGAAAAGGTCACACACCGGTCG, the PBM binding z-score is reported as 5.07. TCGAGTAGGCTAGTCGGGGCATTCAGCCAACATA was tested, and the PBM binding z-score was -0.562. ACTCGGAGGACAAAGTTCAGAGCTACGCCAGTGA gave a PBM binding z-score of 2.84. For ACTAGTTGGTCAGCTGAGGTTACACACAATTCGG, the PBM binding z-score was 2.03. TCATGTAGATCAAGCAGGTTAAGAAAGCCTGAGT was tested, and the PBM binding z-score was 0.058. For CCTACTGGGCCATCAGGTCAGTGATATCAACGTT, the PBM binding z-score was 2.46. ATCTCTAGGTAACGTTCAGTGAAAGATCGATAGA gave a PBM binding z-score of 0.194. Sequence TCTAGCAGGCCAGAGGGTCACTCAGGAGGTACGG has a PBM binding z-score of 2.75. With ATCGAAAGGTCGAGGTGACTATAGAGAAAGGGAA the PBM binding z-score was 2.73. TCTATGAGTTGAAGGGCAACCGACGAGTCCGTTT showed a PBM binding z-score of 1.12. With CCTACTGGGCCATTCGGAGGTCATTGATCATATG the PBM binding z-score was 3.37. CGAACTAGGCCATCCAGGACAGTGAATACATTGA gave a PBM binding z-score of 0.41. ATCTCTAGCTAAAGATAGTTCAGTGAATGCAAAT was tested, and the PBM binding z-score was 0.481. TGAAAGAGGTTATAAGATCAGGGAACGTTGCAAA showed a PBM binding z-score of 0.261. CCTACTGGGCCTTTCAGAGGTCATTGATCATATG was tested, and the PBM binding z-score was 3.64. In the case of GGAACGAGGGCAAGTTGATAACAGAGTTTGATGG, the PBM binding z-score is reported as 1.22. Work on TCAGACAGGCGAAGGTAACTCAGGTACGCAGTCG yielded a PBM binding z-score of -0.405. TCATATAGGTAAAAGCTGAAAGTCGGTGTGGTAA showed a PBM binding z-score of -0.59. Work on CCGACTGGGGCAAAGGCTACCATACTCAGTACGA yielded a PBM binding z-score of 0.592. For CGTCCAAAGTCATAGGAGGTCAGTGAAGACAGAT, the PBM binding z-score was 3.55. TCTCGGAGGACACGGAGGTCAGAGCTTTCCAGAG was tested, and the PBM binding z-score was 3.7. TCTCGGACGACACGAAAGGTCAGAGCTCGACATC was tested, and the PBM binding z-score was 4.33. Sequence TCTTGTAGATCAAGCAGGTTCAGAAAGCCTGAGT has a PBM binding z-score of -0.055. With ACTGACGGGTCAACGAGGTTATAGCACGCGTATA the PBM binding z-score was 3.27. TCGATTAGGTTAGGGGCATTCAGAATGGCGTCGA showed a PBM binding z-score of 1.25. For TCGAGTAGGTTAGCAATGGGGCATTCAGCTTTCT, the PBM binding z-score was 0.353. For AATACAGGGTCAGTAGGCCAGAGTAGGTACGAAT, the PBM binding z-score was 3.07. ATCGAAAGCTCGACGAGGTGAGTATACACCGTTT showed a PBM binding z-score of -0.193. TAGCCTAGGTGATGCGGGCCAGTATAGTGTCGGC was tested, and the PBM binding z-score was -0.307. Work on CTCGAAAGGTCGGTTGAGATGAGTATACGGATAA yielded a PBM binding z-score of 1.74. In the case of CCTAGTTGGTCCAGGTCACACACGCTATAGGTAC, the PBM binding z-score is reported as 3.15. CCTATTAGTTGACCATAATGGCAACCGAAGCTCG was tested, and the PBM binding z-score was 0.786. With TGAATGAGGTTATCAGATCAGGGAACGTTGCAAA the PBM binding z-score was 0.317. Sequence TCTATTAGTTGATTAGGGCTACCGAAACAGCGGA has a PBM binding z-score of -0.115. AGACCAAGGTGATCGTGAGGTCGTTGATACTAAC showed a PBM binding z-score of 1.51. In the case of GCTAGCAGGCCATTTGGATCACTCAATGACGGGC, the PBM binding z-score is reported as -0.535.

These sequences were tested on RARg:RXRa (NR concentration 270 nM, RXRa partner concentration 90 nM) in the same assay as above.
Method in brief: as §1
ATACCAAGGTGATAGTGAGGTCGTTGATACTAAC showed a PBM binding z-score of 2.12. Sequence ATCTCTAGGTACGACTCAGTTCAGTGAAGAACGC has a PBM binding z-score of 0.255. TCAGACAGGTGAAGGTAATTCAGGTACGCAGTCG showed a PBM binding z-score of 0.717. Sequence ATATGTAGGTTACATCCGGGTCATACAGGCTATG has a PBM binding z-score of 3.85. GCTAGTTGGTCAGGAAAAGGTCACACACCGGTCG showed a PBM binding z-score of 5.34. TCGAGTAGGCTAGTCGGGGCATTCAGCCAACATA gave a PBM binding z-score of -0.554. With ACTCGGAGGACAAAGTTCAGAGCTACGCCAGTGA the PBM binding z-score was 3.2. ACTAGTTGGTCAGCTGAGGTTACACACAATTCGG showed a PBM binding z-score of 1.46. TCATGTAGATCAAGCAGGTTAAGAAAGCCTGAGT was tested, and the PBM binding z-score was 0.118. CCTACTGGGCCATCAGGTCAGTGATATCAACGTT showed a PBM binding z-score of 1.18. Sequence ATCTCTAGGTAACGTTCAGTGAAAGATCGATAGA has a PBM binding z-score of 0.535. With TCTAGCAGGCCAGAGGGTCACTCAGGAGGTACGG the PBM binding z-score was 2.62. In the case of ATCGAAAGGTCGAGGTGACTATAGAGAAAGGGAA, the PBM binding z-score is reported as 4.4. TCTATGAGTTGAAGGGCAACCGACGAGTCCGTTT was tested, and the PBM binding z-score was 0.637. With CCTACTGGGCCATTCGGAGGTCATTGATCATATG the PBM binding z-score was 3.59. CGAACTAGGCCATCCAGGACAGTGAATACATTGA gave a PBM binding z-score of 0.517. Work on ATCTCTAGCTAAAGATAGTTCAGTGAATGCAAAT yielded a PBM binding z-score of 0.461. For TGAAAGAGGTTATAAGATCAGGGAACGTTGCAAA, the PBM binding z-score was 2.01. For CCTACTGGGCCTTTCAGAGGTCATTGATCATATG, the PBM binding z-score was 3.43. GGAACGAGGGCAAGTTGATAACAGAGTTTGATGG showed a PBM binding z-score of 1.6. With TCAGACAGGCGAAGGTAACTCAGGTACGCAGTCG the PBM binding z-score was -0.089. Work on TCATATAGGTAAAAGCTGAAAGTCGGTGTGGTAA yielded a PBM binding z-score of -0.0558. CCGACTGGGGCAAAGGCTACCATACTCAGTACGA was tested, and the PBM binding z-score was 0.577. CGTCCAAAGTCATAGGAGGTCAGTGAAGACAGAT was tested, and the PBM binding z-score was 2.71. TCTCGGAGGACACGGAGGTCAGAGCTTTCCAGAG was tested, and the PBM binding z-score was 3.54. TCTCGGACGACACGAAAGGTCAGAGCTCGACATC gave a PBM binding z-score of 4.43. Sequence TCTTGTAGATCAAGCAGGTTCAGAAAGCCTGAGT has a PBM binding z-score of -0.213. ACTGACGGGTCAACGAGGTTATAGCACGCGTATA showed a PBM binding z-score of 4.88. TCGATTAGGTTAGGGGCATTCAGAATGGCGTCGA was tested, and the PBM binding z-score was 0.511. TCGAGTAGGTTAGCAATGGGGCATTCAGCTTTCT gave a PBM binding z-score of 0.194. AATACAGGGTCAGTAGGCCAGAGTAGGTACGAAT showed a PBM binding z-score of 4.31. With ATCGAAAGCTCGACGAGGTGAGTATACACCGTTT the PBM binding z-score was -0.12. TAGCCTAGGTGATGCGGGCCAGTATAGTGTCGGC was tested, and the PBM binding z-score was -0.331. In the case of CTCGAAAGGTCGGTTGAGATGAGTATACGGATAA, the PBM binding z-score is reported as 2.2. Sequence CCTAGTTGGTCCAGGTCACACACGCTATAGGTAC has a PBM binding z-score of 2.68. Sequence CCTATTAGTTGACCATAATGGCAACCGAAGCTCG has a PBM binding z-score of 0.589. Work on TGAATGAGGTTATCAGATCAGGGAACGTTGCAAA yielded a PBM binding z-score of 1.62. For TCTATTAGTTGATTAGGGCTACCGAAACAGCGGA, the PBM binding z-score was 0.318. Work on AGACCAAGGTGATCGTGAGGTCGTTGATACTAAC yielded a PBM binding z-score of 1.99. GCTAGCAGGCCATTTGGATCACTCAATGACGGGC showed a PBM binding z-score of -0.278.
